From PubChem BioAssay (EPA / NIEHS)
Where “and” joins values, the source holds several entries; their conditions need not be identical. Equal entries are not always repeated. Results filed as inconclusive are left out. Some structures have more than one record in an assay (separate samples or runs), and their calls can disagree. Calls of active or inactive are those of the source. How the source made its calls, unless noted: active means hit-call score of the fitted dose curve at least 0.9, where 1 is the maximum; inactive means score below 0.9.

Legend:
[1] = biological target: human RAR-related Orphan Receptor gamma (RORg), RORC (gene 6097) (UniProt P51449); experiment: ATG_RORg_TRANS: Attagene TRANS-FACTORIAL HepG2 Assay for human RAR-related Orphan Receptor gamma (RORg) (AID 2283011; active means hit-call score of the fitted dose curve at least 0.9, where 1 is the maximum)
Procedure, shortened: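 Readout: reporter transcript induction (RT-PCR, fluorescent primer extension, capillary electrophoresis) after 24 h compound exposure of transiently transfected HepG2 cells carrying a RORg-Gal4 chimera and GAL4-UAS reporters; DMSO served as baseline, with increasing signal fitted.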

[2] = biological target: Retinoic acid receptor RXR-alpha (Homo sapiens) (UniProt P19793); experiment: ATG_RXRa_TRANS: Attagene TRANS-FACTORIAL HepG2 Assay for human Retinoid X Receptor alpha (RXRa) (AID 2283012; active means hit-call score of the fitted dose curve at least 0.9, where 1 is the maximum)
Procedure, shortened: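 Transient transfection of human HepG2 with multiple GAL4-UAS reporter constructs; 24 h compound exposure; total RNA isolated, reverse-transcribed, PCR-amplified, 6-FAM labelled, HpaI-cut, resolved by capillary electrophoresis. Positive-direction fit versus DMSO.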

[3] = biological target: human Retinoid X Receptor beta (RXRb), RXRB (gene 6257) (UniProt P28702); experiment: ATG_RXRb_TRANS: Attagene TRANS-FACTORIAL HepG2 Assay for human Retinoid X Receptor beta (RXRb) (AID 2283013; active means hit-call score of the fitted dose curve at least 0.9, where 1 is the maximum)
Procedure, shortened: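 Transfect HepG2 with GAL4-UAS multi-reporter constructs (chimeric NR-Gal4, TRANS format); dose compound 24 h; isolate RNA, RT-PCR, FAM primer extension, HpaI digest; quantify by capillary electrophoresis; positive direction vs DMSO.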

[4] = read-out: E-selectin (Homo sapiens) (UniProt P16581); experiment: BSK_3C_Eselectin: BioMAP Diversity Plus: 3C Assay for Eselectin Biomarker Activity (AID 2283015); conditions: primary human endothelial cells (HUVEC); actives raise or lower the signal
Procedure, shortened: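 Primary human umbilical vein endothelial cells (3C system) were dosed with chemical and cell-surface E-selectin measured by ELISA 24 h later. Bidirectional curve fitting used DMSO as negative control and baseline.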

[5] = read-out: Interleukin-1 alpha (IL1a), IL1A (gene 3552); experiment: BSK_BE3C_IL1a: BioMAP Diversity Plus: BE3C Assay for Interleukin-1 alpha (IL1a) Biomarker Activity (AID 2283016); conditions: primary human bronchial epithelial cells; actives raise or lower the signal
Procedure, shortened: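 BE3C primary human bronchial epithelium; cpd 24 h; IL-1a by ELISA; bidirectional fit vs DMSO; parallel SRB (0.1% SRB, 10% TCA fix, 560 nm) for cytotoxicity.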

[6] = read-out: Monocyte Chemoattractant Protein-1 (MCP1), CCL2 (gene 6347); experiment: BSK_3C_MCP1: BioMAP Diversity Plus: 3C Assay for Monocyte Chemoattractant Protein-1 (MCP1) Biomarker Activity (AID 2283017); conditions: primary human endothelial cells (HUVEC); actives raise or lower the signal
Procedure, shortened: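 Primary human umbilical vein endothelial cells (3C system) were exposed to test chemical for 24 h, after which MCP-1 was quantified by ELISA. Activity was fitted bidirectionally against DMSO as negative control and baseline.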

[7] = read-out: Monocyte Chemoattractant Protein-1 (MCP1), CCL2 (gene 6347); experiment: BSK_4H_MCP1: BioMAP Diversity Plus: 4H Assay for Monocyte Chemoattractant Protein-1 (MCP1) Biomarker Activity (AID 2283018); conditions: primary human endothelial cells (HUVEC); actives raise or lower the signal
Procedure, shortened: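 ELISA read-out of MCP-1 from human vascular endothelial primary cells taken at 24 hours after compound exposure. Activity was fitted in both directions relative to DMSO, which served as negative control.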

[8] = read-out: Human Leukocyte Antigen - DR isotype (HLADR), HLA-DRA (gene 3122); experiment: BSK_3C_HLADR: BioMAP Diversity Plus: 3C Assay for Human Leukocyte Antigen - DR isotype (HLADR) Biomarker Activity (AID 2283019); conditions: primary human endothelial cells (HUVEC); actives raise or lower the signal
Procedure, shortened: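 Primary human umbilical vein endothelial cells (3C system) were dosed with compound and cell-surface HLA-DR was quantified by ELISA at 24 h. Activity was fitted bidirectionally against DMSO as negative control and baseline.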

[9] = read-out: Interleukin-8 (IL8), CXCL8 (gene 3576); experiment: BSK_3C_IL8: BioMAP Diversity Plus: 3C Assay for Interleukin-8 (IL8) Biomarker Activity (AID 2283020); conditions: primary human endothelial cells (HUVEC); actives raise or lower the signal
Procedure, shortened: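 ELISA read-out of IL-8 from human umbilical vein endothelium, measured 24 h after chemical dosing. Activity is expressed relative to DMSO negative control, with both increases and decreases fitted.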

[10] = read-out: Monokine induced gamma interferon (MIG), CXCL9 (gene 4283); experiment: BSK_3C_MIG: BioMAP Diversity Plus: 3C Assay for Monokine induced gamma interferon (MIG) Biomarker Activity (AID 2283021); conditions: primary human endothelial cells (HUVEC); actives raise or lower the signal
Procedure, shortened: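 Read-out is ELISA detection of MIG on human umbilical vein endothelial cells, taken 24 h after dosing. Gain or loss of signal was scored relative to DMSO controls using bidirectional curve fitting.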

[11] = biological target: human Vitamin D Receptor (VDR), VDR (gene 7421) (UniProt P11473); experiment: ATG_VDR_TRANS: Attagene TRANS-FACTORIAL HepG2 Assay for human Vitamin D Receptor (VDR) (AID 2283022; active means hit-call score of the fitted dose curve at least 0.9, where 1 is the maximum)
Procedure, shortened: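 HepG2 cells were transiently transfected with multiple GAL4-UAS reporter units, so signal reflects exogenous chimeric receptor-Gal4 activity. After 24 h compound exposure, reporter mRNA was measured by RT-PCR, fluorescent labelling and capillary electrophoresis, fitted for gain of signal versus DMSO.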

[12] = BSK_3C_SRB: Viability Assessment in the BioMAP Diversity Plus: 3C Assay (AID 2283023); conditions: primary human endothelial cells (HUVEC);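 further: fitted both ways against DMSO so a hit may be signal rise or drop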
Procedure, shortened: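 Primary human umbilical vein endothelial cells in the 3C system were read 24 h after compound dosing. Total protein was stained with 0.1% sulforhodamine B after 10% TCA fixation and read at 560 nm, with bidirectional fitting against DMSO as baseline.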

[13] = read-out: Matrix Metallopeptidase 1 (MMP1), MMP1 (gene 4312); experiment: BSK_BE3C_MMP1: BioMAP Diversity Plus: BE3C Assay for Matrix Metallopeptidase 1 (MMP1) Biomarker Activity (AID 2283024); conditions: primary human bronchial epithelial cells; actives raise or lower the signal
Procedure, shortened: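 Human bronchial epithelial cells (BE3C system) exposed to compound for 24 h; MMP1 then quantified by ELISA. Activity was fitted in both directions relative to DMSO.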

[14] = BSK_3C_Vis: BioMAP Diversity Plus: 3C Assay for Morphology Visualization (AID 2283025); conditions: primary human endothelial cells (HUVEC);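 further: fitted both ways so gain or loss versus DMSO counts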;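 on AC50: light microscopy image of cell morphology used as background control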
Procedure, shortened: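 Chemicals were added to primary human umbilical vein endothelium, cells were incubated 24 h, and morphology was then visualized by light microscopy. Gain or loss of signal was fitted bidirectionally relative to DMSO.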

[15] = BSK_4H_SRB: Viability Assessment in the BioMAP Diversity Plus: 4H Assay (AID 2283027); conditions: primary human endothelial cells (HUVEC);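 further: cells exposed to compound for 24 h before staining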;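 on AC50: curves fitted both ways versus DMSO so AC50 may be loss or gain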
Procedure, shortened: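 Human umbilical vein endothelial cells, 24 h after chemical dosing; total protein measured by 0.1% sulforhodamine B staining after 10% TCA fixation, read at 560 nm. Bidirectional fitting against DMSO.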

[16] = BSK_BE3C_SRB: Viability Assessment in the BioMAP Diversity Plus: BE3C Assay (AID 2283028); conditions: primary human bronchial epithelial cells;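 on AC50: fitted both ways so AC50 may mark signal gain or loss versus DMSO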
Procedure, shortened: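 Human primary bronchial epithelial cells were exposed to test chemicals for 24 h. Total protein in parallel cultures was then measured by staining with 0.1% sulforhodamine B after 10% TCA fixation, with absorbance read at 560 nm. Activity was fitted bidirectionally against DMSO.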

[17] = read-out: Thrombomodulin, THBD (gene 7056); experiment: BSK_3C_Thrombomodulin: BioMAP Diversity Plus: 3C Assay for Thrombomodulin Biomarker Activity (AID 2283029); conditions: primary human endothelial cells (HUVEC); actives raise or lower the signal
Procedure, shortened: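 Read-out is ELISA of thrombomodulin on human umbilical vein endothelium 24 h after chemical dosing. Gain or loss of signal is scored relative to DMSO. Overt cytotoxicity is checked in parallel cultures by sulforhodamine B staining.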

[18] = read-out: Urokinase-type plasminogen activator receptor (uPAR), PLAUR (gene 5329); experiment: BSK_4H_uPAR: BioMAP Diversity Plus: 4H Assay for Urokinase-type plasminogen activator receptor (uPAR) Biomarker Activity (AID 2283030); conditions: primary human endothelial cells (HUVEC); actives raise or lower the signal
Procedure, shortened: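 Primary human umbilical vein endothelial cells were exposed to chemical for 24 h before cell-surface uPAR was quantified by ELISA. Activity was fitted bidirectionally against the DMSO negative control baseline.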

[19] = biological target: human Thyroid Receptor alpha (THRa1), THRA (gene 7067) (UniProt P10827); experiment: ATG_THRa1_TRANS: Attagene TRANS-FACTORIAL HepG2 Assay for human Thyroid Receptor alpha (THRa1) (AID 2283014; active means hit-call score of the fitted dose curve at least 0.9, where 1 is the maximum)
Procedure, shortened: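 HepG2 cells transiently transfected with multiplexed GAL4-UAS reporter units for exogenous chimeric THRa1-Gal4; reporter mRNA measured 24 h after dosing by RT-PCR, 6-FAM labelling, HpaI digestion and capillary electrophoresis. Gain-of-signal fitted versus DMSO baseline.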

[20] = read-out: Pselectin, SELP (gene 6403); experiment: BSK_4H_Pselectin: BioMAP Diversity Plus: 4H Assay for Pselectin Biomarker Activity (AID 2283026); conditions: primary human endothelial cells (HUVEC); actives raise or lower the signal
Procedure, shortened: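 ELISA read-out of P-selectin on human umbilical vein endothelium after 24 h of dosing. Values derive from bidirectional fitting relative to DMSO. Parallel SRB protein staining flagged overt cytotoxicity.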

Measured: AC50

Chain of E-selectin (Homo sapiens) (P16581 whole entry, looked up): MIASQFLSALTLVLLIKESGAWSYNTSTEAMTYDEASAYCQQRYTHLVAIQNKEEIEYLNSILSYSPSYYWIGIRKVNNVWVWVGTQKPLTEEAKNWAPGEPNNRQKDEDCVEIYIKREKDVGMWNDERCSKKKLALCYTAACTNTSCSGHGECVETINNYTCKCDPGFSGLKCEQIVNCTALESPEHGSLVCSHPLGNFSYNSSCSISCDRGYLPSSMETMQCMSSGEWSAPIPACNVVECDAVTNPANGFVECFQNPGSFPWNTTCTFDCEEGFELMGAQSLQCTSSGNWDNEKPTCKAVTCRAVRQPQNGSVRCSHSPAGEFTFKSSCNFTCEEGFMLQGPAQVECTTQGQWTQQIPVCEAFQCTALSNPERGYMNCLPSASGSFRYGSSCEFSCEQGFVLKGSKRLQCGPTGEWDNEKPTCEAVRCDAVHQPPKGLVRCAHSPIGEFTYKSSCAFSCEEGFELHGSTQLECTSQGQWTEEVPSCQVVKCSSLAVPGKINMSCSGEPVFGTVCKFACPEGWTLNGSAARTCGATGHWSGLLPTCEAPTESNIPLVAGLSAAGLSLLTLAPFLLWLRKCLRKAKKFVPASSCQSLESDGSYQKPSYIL
Chain of human Thyroid Receptor alpha (THRa1), THRA (gene 7067) (P10827 whole entry, looked up, the tested form may be a part): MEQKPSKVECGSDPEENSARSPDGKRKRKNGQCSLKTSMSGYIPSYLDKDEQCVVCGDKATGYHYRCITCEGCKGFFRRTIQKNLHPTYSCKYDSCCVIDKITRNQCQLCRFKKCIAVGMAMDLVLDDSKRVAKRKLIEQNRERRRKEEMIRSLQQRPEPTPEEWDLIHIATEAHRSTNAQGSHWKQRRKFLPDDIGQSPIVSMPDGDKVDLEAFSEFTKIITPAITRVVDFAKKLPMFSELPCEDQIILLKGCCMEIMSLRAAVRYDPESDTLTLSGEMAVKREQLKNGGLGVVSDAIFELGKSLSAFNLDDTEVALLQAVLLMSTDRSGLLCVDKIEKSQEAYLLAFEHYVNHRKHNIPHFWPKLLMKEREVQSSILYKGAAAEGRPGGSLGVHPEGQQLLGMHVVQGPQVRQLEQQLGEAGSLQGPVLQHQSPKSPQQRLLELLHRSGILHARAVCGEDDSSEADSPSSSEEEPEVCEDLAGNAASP
Chain of Retinoic acid receptor RXR-alpha (Homo sapiens) (P19793 whole entry, looked up, the tested form may be a part): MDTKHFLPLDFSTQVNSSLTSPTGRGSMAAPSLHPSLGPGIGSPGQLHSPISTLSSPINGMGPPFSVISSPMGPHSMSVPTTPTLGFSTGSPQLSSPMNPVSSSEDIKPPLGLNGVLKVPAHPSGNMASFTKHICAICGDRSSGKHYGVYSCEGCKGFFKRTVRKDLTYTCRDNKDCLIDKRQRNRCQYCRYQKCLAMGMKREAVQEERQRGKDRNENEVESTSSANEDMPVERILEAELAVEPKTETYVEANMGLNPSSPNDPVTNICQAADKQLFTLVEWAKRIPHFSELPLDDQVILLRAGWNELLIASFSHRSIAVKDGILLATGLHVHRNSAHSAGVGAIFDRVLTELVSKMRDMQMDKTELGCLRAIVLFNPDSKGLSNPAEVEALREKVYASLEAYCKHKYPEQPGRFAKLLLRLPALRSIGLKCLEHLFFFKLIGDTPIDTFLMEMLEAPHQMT
Chain of human Vitamin D Receptor (VDR), VDR (gene 7421) (P11473 whole entry, looked up, the tested form may be a part): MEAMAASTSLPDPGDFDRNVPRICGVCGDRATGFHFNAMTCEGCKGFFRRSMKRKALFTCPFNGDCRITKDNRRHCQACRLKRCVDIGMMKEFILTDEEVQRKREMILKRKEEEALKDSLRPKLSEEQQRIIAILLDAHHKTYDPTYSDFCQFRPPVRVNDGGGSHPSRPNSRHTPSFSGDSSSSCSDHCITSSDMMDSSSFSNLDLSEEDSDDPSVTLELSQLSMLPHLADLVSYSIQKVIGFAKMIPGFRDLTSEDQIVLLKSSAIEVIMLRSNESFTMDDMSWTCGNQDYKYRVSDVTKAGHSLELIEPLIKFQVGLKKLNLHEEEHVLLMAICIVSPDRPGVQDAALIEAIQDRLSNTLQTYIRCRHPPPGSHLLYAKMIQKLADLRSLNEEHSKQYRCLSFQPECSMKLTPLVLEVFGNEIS
Chain of human RAR-related Orphan Receptor gamma (RORg), RORC (gene 6097) (P51449 whole entry, looked up, the tested form may be a part): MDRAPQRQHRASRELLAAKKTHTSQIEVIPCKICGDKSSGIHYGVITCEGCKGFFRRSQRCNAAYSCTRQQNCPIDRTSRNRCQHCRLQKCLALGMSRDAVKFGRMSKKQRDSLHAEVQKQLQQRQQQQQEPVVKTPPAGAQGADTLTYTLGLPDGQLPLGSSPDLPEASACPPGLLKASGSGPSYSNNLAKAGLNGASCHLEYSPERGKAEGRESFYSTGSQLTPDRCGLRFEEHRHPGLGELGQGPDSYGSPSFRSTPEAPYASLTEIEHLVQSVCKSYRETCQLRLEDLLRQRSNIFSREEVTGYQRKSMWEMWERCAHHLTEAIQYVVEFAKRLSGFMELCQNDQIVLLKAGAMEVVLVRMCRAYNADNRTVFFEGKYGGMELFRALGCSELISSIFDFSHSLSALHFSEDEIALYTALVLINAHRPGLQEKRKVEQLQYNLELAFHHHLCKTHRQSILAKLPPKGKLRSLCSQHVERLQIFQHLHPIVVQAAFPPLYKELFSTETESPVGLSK
Chain of human Retinoid X Receptor beta (RXRb), RXRB (gene 6257) (P28702 whole entry, looked up, the tested form may be a part): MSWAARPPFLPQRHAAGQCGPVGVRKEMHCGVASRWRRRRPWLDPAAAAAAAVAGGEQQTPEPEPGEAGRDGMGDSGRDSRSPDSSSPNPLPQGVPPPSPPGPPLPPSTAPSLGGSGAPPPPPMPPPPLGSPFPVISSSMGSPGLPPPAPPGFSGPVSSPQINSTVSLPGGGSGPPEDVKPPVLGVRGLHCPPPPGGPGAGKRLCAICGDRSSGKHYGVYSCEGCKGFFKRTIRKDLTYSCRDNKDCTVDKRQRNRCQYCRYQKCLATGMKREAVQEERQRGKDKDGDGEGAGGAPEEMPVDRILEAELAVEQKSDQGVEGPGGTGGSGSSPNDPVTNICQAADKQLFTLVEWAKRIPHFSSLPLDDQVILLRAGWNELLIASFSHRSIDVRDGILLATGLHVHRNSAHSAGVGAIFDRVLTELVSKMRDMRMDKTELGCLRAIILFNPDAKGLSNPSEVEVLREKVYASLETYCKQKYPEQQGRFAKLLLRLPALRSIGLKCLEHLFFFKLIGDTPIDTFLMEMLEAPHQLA

CS(=O)(=O)NC(=O)c1cc(Oc2ccc(C(F)(F)F)cc2Cl)ccc1[N+](=O)[O-]
not listed: [19] | [20]
inactive: all other assays above

OCCOCCO
not listed: [11] | [19] | [20]
inactive: all other assays above

[Cl-].[Cl-].[Hg+2]
active: [4] 36.7 µM | [5] 31 µM | [7] 30.7 µM | [8] 30 µM | [9] 31.1 µM | [12] 30.3 µM | [13] 31.4 µM | [14] 37.5 µM | [20] 33 µM | [15] 20 µM | [16] 34.7 µM | [18] 30 µM
inactive: [1] | [2] | [3] | [19] | [6] | [11] | [17]

CC(O)CCO (stereo not given)
active: [3] 6.17 µM
not listed: [2] | [10]
inactive: all other assays above

CCNS(=O)(=O)C(F)(F)C(F)(F)C(F)(F)C(F)(F)C(F)(F)C(F)(F)C(F)(F)C(F)(F)F
active: [5] 44.5 µM and 21.9 µM | [6] 51.4 µM | [7] 30 µM | [8] 14.6 µM and 6.07 µM | [9] 26 µM | [12] 43.4 µM and 44.3 µM | [13] 4.99 µM and 11.3 µM | [20] 30 µM and 43.4 µM | [15] 45.1 µM and 47.3 µM | [16] 49.7 µM and 50.3 µM
inactive: [1] | [2] | [3] | [19] | [4] | [5] | [6] | [7] | [8] | [9] | [10] | [11] | [12] | [13] | [14] | [20] | [15] | [16] | [17] | [18]

Nc1ccc([N+](=O)[O-])cc1
not listed: [10] | [20]
inactive: all other assays above
